Some test systems named below: SR leukemia; RPMI-8226 leukemia; OVCAR-8 ovarian; OVCAR-5 ovarian; OVCAR-4 ovarian; SK-OV-3 ovarian; IGROV1 ovarian; OVCAR-3 ovarian; HS 578T breast; NCI/ADR-RES ovarian; T-47D breast; BT-549 breast; MDA-MB-435 melanoma; SW-620 colon; MCF7 breast; HCT-116 colon; HCC-2998 colon; KM12 colon.
Holding throughout (test): NCI-60 one-dose screen, 48 h (100 = growth as untreated, 0 = no growth, -100 = all killed)
Common to all, as to conditions: 10 µM unless noted

About 83,000 compounds went through this panel and 20% of them were active in at least one assay; those are over-represented in the sample as a whole.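 Percent growth is the endpoint: 0 to 100 indicates growth inhibition (40 means 60% inhibition), 0 means no net growth, and negative values indicate cell death.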 A number with no mark means an inactive call. Activity calls are given as the source filed them. The calls were made as follows: active = growth percent below 10; inactive = the rest.

In the case of `Cc1cc2nc(C(Cl)Cl)nc(-c3ccc(S(=O)(=O)N(C)C)cc3)n2n1`, the growth is 11.8% with SR leukemia; 55.3% in the experiment on RPMI-8226 leukemia; 33.9% in the experiment with OVCAR-8 ovarian; 67.3% in the experiment with OVCAR-5 ovarian; 57.2% in the experiment on OVCAR-4 ovarian; 50.5% in the experiment on SK-OV-3 ovarian. Besides, the growth with IGROV1 ovarian was 23.1%; with OVCAR-3 ovarian, 78.4%; in the experiment with HS 578T breast, 72.7%; in the experiment on NCI/ADR-RES ovarian it was 26.3%; with T-47D breast, 69.8%; in the experiment on BT-549 breast it was 38.5%. Further, the growth is 47% in the experiment on MDA-MB-435 melanoma; 18.2% in the experiment with SW-620 colon; 62.1% in the experiment on MCF7 breast; 18.2% in the experiment with HCT-116 colon; 47.6% with HCC-2998 colon; 39.1% with KM12 colon.

In the case of `O=C(CSc1nc2ccccc2c(=O)n1-c1ccccc1)N/N=C/c1ccc(Oc2ccc(Br)cc2)cc1`, the growth is 73.4% with SR leukemia; 68.3% with RPMI-8226 leukemia; 63.3% in the experiment with OVCAR-8 ovarian; 94% in the experiment with OVCAR-5 ovarian; 81.7% with OVCAR-4 ovarian; 84.5% in the experiment on SK-OV-3 ovarian. Also, the growth in the experiment with IGROV1 ovarian is 65.6%; with OVCAR-3 ovarian it was 117%; in the experiment with HS 578T breast, 60.8%; in the experiment with NCI/ADR-RES ovarian, 55.2%; with T-47D breast, 82.4%; in the experiment on BT-549 breast, 73.1%. For the same compound, the growth in the experiment on MDA-MB-435 melanoma is 80.8%; in the experiment on SW-620 colon it was 29.6%; with MCF7 breast, 68.9%; with HCT-116 colon it was 7.81% (active); in the experiment on HCC-2998 colon, 87.1%; in the experiment on KM12 colon, 76.3%.

Turning to `COc1cc(C(=O)c2cc(C(C)=O)c3ccc(C)cn23)cc(OC)c1OC`, the growth in the experiment with SR leukemia is 26.9%; with RPMI-8226 leukemia, 54.6%; in the experiment with OVCAR-8 ovarian, 50.6%; with OVCAR-5 ovarian, 59.5%; in the experiment with OVCAR-4 ovarian it was 79.7%; in the experiment on SK-OV-3 ovarian, 77.4%. Also, the growth with IGROV1 ovarian is 41.9%; in the experiment on OVCAR-3 ovarian, 28%; in the experiment on HS 578T breast, 59%; in the experiment on NCI/ADR-RES ovarian it was 18.4%; in the experiment on T-47D breast, 37.9%; in the experiment with BT-549 breast it was 53.1%. Further, the growth was -12.7% (active) in the experiment on MDA-MB-435 melanoma; 32.4% in the experiment on SW-620 colon; 14.8% with MCF7 breast; 18.4% with HCT-116 colon; 61.6% in the experiment with HCC-2998 colon; 28.6% in the experiment on KM12 colon.

`CN1CCN(c2ccc(Nc3nc(NCCCNS(=O)(=O)c4ccc(C(F)(F)F)cc4)c4sccc4n3)cc2)CC1`: the growth in the experiment on SR leukemia is 7.01% (active); in the experiment with RPMI-8226 leukemia it was -9.61% (active); in the experiment on OVCAR-8 ovarian, -72.2% (active); in the experiment on OVCAR-5 ovarian, -3% (active); with OVCAR-4 ovarian it was -35% (active); with SK-OV-3 ovarian it was -37% (active). In addition, the growth with IGROV1 ovarian was -6.63% (active); in the experiment with OVCAR-3 ovarian it was -74.1% (active); in the experiment with HS 578T breast it was -35% (active); in the experiment with NCI/ADR-RES ovarian, -2.63% (active); in the experiment with T-47D breast, -29% (active); in the experiment with BT-549 breast it was -88.1% (active). Besides, the growth in the experiment on MDA-MB-435 melanoma was -62.4% (active); in the experiment on SW-620 colon, -33.5% (active); in the experiment on MCF7 breast, -70% (active); in the experiment on HCT-116 colon, -73.8% (active); in the experiment with HCC-2998 colon, -63.5% (active); in the experiment with KM12 colon, -25.2% (active).

On to `Cc1csc(/N=C(N)/N=C(\N)c2cccc(Br)c2)n1`, for which the growth in the experiment on SR leukemia was 66.9%; in the experiment with RPMI-8226 leukemia, 102%; in the experiment with OVCAR-8 ovarian, 96.5%; in the experiment with OVCAR-5 ovarian it was 102%; in the experiment with OVCAR-4 ovarian, 95.5%; in the experiment on SK-OV-3 ovarian, 91.5%. Further, the growth in the experiment with IGROV1 ovarian was 81.4%; in the experiment with OVCAR-3 ovarian, 107%; in the experiment on HS 578T breast, 95.1%; in the experiment on NCI/ADR-RES ovarian it was 72.7%; with T-47D breast, 74.3%; in the experiment with BT-549 breast, 92.6%. Moreover, the growth was 46.2% in the experiment on MDA-MB-435 melanoma; 84.4% in the experiment with SW-620 colon; 73.3% in the experiment with MCF7 breast; 88.8% in the experiment with HCT-116 colon; 97% in the experiment on HCC-2998 colon; 73.2% with KM12 colon.

For the compound `COc1ccc(/C=N/NC(=O)CSc2nc(-c3cnccn3)cc(-c3cccs3)c2C#N)cc1`, the growth was 65.3% with SR leukemia; 48.3% in the experiment on RPMI-8226 leukemia; 61.4% in the experiment on OVCAR-8 ovarian; 103% in the experiment with OVCAR-5 ovarian; 92.6% in the experiment with OVCAR-4 ovarian; 75.6% in the experiment with SK-OV-3 ovarian. Further, the growth with IGROV1 ovarian was 90.7%; in the experiment with OVCAR-3 ovarian, 90.6%; in the experiment on HS 578T breast, 64.6%; in the experiment on NCI/ADR-RES ovarian, 65.8%; in the experiment on T-47D breast it was 68.7%; with BT-549 breast, 49.2%. In addition, the growth was 81.6% with MDA-MB-435 melanoma; 93% with SW-620 colon; 76.8% with MCF7 breast; 22.4% with HCT-116 colon; 79.1% with HCC-2998 colon; 64.7% in the experiment on KM12 colon.

`C[C@H](Nc1ncnc2ccc(-c3cnc(Cl)c(NS(C)(=O)=O)c3)cc12)c1ccccc1`: the growth was -20.1% (active) in the experiment with SR leukemia; -7.72% (active) in the experiment with RPMI-8226 leukemia; -26.3% (active) with OVCAR-8 ovarian; -14.9% (active) with OVCAR-5 ovarian; 0.576% (active) with OVCAR-4 ovarian; -65.5% (active) with SK-OV-3 ovarian. In addition, the growth in the experiment on IGROV1 ovarian is -28.8% (active); with OVCAR-3 ovarian, -65.9% (active); with HS 578T breast it was -20% (active); in the experiment on NCI/ADR-RES ovarian, 7.69% (active); in the experiment with T-47D breast, -53.2% (active); with BT-549 breast, -61.5% (active). Besides, the growth in the experiment on MDA-MB-435 melanoma was -40% (active); with SW-620 colon it was 1.48% (active); in the experiment on MCF7 breast, 2.5% (active); in the experiment on HCT-116 colon, -61.4% (active); in the experiment with HCC-2998 colon it was -77.3% (active); with KM12 colon it was -79% (active).

For the compound `O=C(CSc1nc2ccccc2c(=O)n1-c1ccccc1)Nc1ccc(S(=O)(=O)Nc2nccs2)cc1`, the growth was 65% in the experiment on SR leukemia; 36.8% in the experiment on RPMI-8226 leukemia; 89.7% in the experiment on OVCAR-8 ovarian; 56.9% in the experiment on OVCAR-5 ovarian; 77.5% in the experiment on OVCAR-4 ovarian; 103% with SK-OV-3 ovarian. For the same compound, the growth was 83% in the experiment on IGROV1 ovarian; 38.9% in the experiment with OVCAR-3 ovarian; 60.3% in the experiment on HS 578T breast; 98.3% in the experiment on NCI/ADR-RES ovarian; 69.3% in the experiment on T-47D breast; 45.2% in the experiment on BT-549 breast. Further, the growth in the experiment on MDA-MB-435 melanoma was 84.1%; in the experiment with SW-620 colon, 67.9%; in the experiment with MCF7 breast it was 57.6%; in the experiment with HCT-116 colon, 37.7%; with HCC-2998 colon, 118%; in the experiment on KM12 colon, 94.4%.
